# According to PubChem BioAssay (NCI):
# About 83,000 compounds went through this panel and 20% of them were active in at least one assay; those are over-represented in the sample as a whole.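 48-hour exposure, single concentration, 96-well plates; percent growth endpoint where 0 means no net growth. Active: below 10.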 Unmarked numbers belong to inactive results. Active and inactive are the calls of the source.
# Experiments:
# Assay in all cases: NCI-60 one-dose screen, 48 h (100 = growth as untreated, 0 = no growth, -100 = all killed)
# Settings in all cases: 10 µM unless noted
# [1] = system: HCT-15 colon
# [2] = system: HT29 colon
# [3] = system: SNB-75 CNS
# [4] = system: SNB-19 CNS
# [5] = system: PC-3 prostate
# [6] = system: SK-MEL-5 melanoma
# [7] = system: UACC-62 melanoma
# [8] = system: LOX IMVI melanoma
# [9] = system: SK-MEL-28 melanoma
Compound,growth [1] [%],growth [2],growth [3],growth [4] [%],growth [5] [%],growth [6],growth [7] [%],growth [8] [%],growth [9] [%]
Cc1nn(-c2ccccc2)c2nc3c(nc12)C1=NCCN1C(c1ccc(Cl)cc1)N3 (stereo not drawn),66.4,19%,62.1%,109,55.1,65.6%,84.8,79.1,73.3
O=C(/C=C/c1ccco1)c1ccccc1O,93.1,112%,108%,102,95.9,111%,103,95.2,111
C=CCOc1ccc2c(C)cc(=O)oc2c1,101,94.9%,111%,122,93,108%,105,105,113
COc1ccc2c(c1)OC1=C(C(=O)OC1)C2c1cc(OC)c2c(c1)OCCO2 (stereo not drawn),12.8,5.47% (active),30%,38.8,25.6,-17.7% (active),36.3,,45.4
CCOC(=O)CCN(CCC(=O)OCC)c1ccccc1,101,99.7%,93.9%,104,93,96.4%,99.4,95.8,117
Cc1cc(N)cc(C)c1-c1c(Br)cc(N)cc1Br,32,9.08% (active),2.44% (active),37.4,23.2,21%,48.9,16,44.5
